Screening data (PubChem BioAssay)
The full list was thinned out, with hits kept by preference.
Bead autofluor: counter-screen for toxin protease inhibitors: compound fluorescence; AID 624483; 360,000 compounds, 3.1% hits; fluorescence intensity (concentration not given with the values); compound autofluorescence counterscreen, microsphere flow cytometry; stronger effect = higher value; in the data active = fluorescence intensity above about 16000; inconclusive = no clear call, values can overlap the other calls
TcdB inh: TcdB glycohydrolase inhibitors, primary screen, biochemical, single point, plate reader; Toxin B (Clostridioides difficile), P18177; TcdB glycohydrolase enzymatic assay; inhibition, % at 9.99 µM; 350,000 compounds, 0.24% hits; in the data active = inhibition above about 10%
Anthrax LF inh2: Bacillus anthracis LF protease inhibitors, primary screen, biochemical, multiplex microsphere, MLPCN library; inhibition, % at 10 µM; 360,000 compounds, 0.12% hits; AID 588501, 2011; multiplex microsphere protease cleavage assay; Lethal factor (Bacillus anthracis), P15917; note: plate controls were buffer without enzyme for full effect and enzyme alone for no effect
BoNT-A LC inh2: BoNT/A light chain protease inhibitors, primary screen, biochemical, flow cytometry, MLPCN library; Botulinum neurotoxin type A light chain protease (Clostridium botulinum A str. ATCC 3502); multiplex microsphere protease substrate cleavage; inhibition, % at 10 µM; 360,000 compounds, 0.17% hits; AID 588499, 2011; note: plate controls were buffer without enzyme for full effect and enzyme alone for no effect
BoNT F protease: BoNT/F light chain protease inhibitors, primary screen, biochemical, flow cytometry, MLPCN library; 360,000 compounds, 0.22% hits; Botulinum neurotoxin type F light chain protease (Clostridium botulinum); inhibition, % at 10 µM; AID 588497, 2011; Multiplex microsphere protease cleavage assay; in the data active = inhibition above about 35%, passing the limit was not always enough; inconclusive = no clear call, values can overlap the other calls; note: plate controls were buffer without enzyme for full effect and enzyme alone for no effect
An asterisk follows results filed as active; ? = inconclusive; . = not tested or not shown. Cut-off read from the data, not from the text of the source, unless noted: active = inhibition above about 30%; inconclusive = no clear call, values can overlap the other calls; inactive = below that.

SMILES | Bead autofluor | TcdB inh | Anthrax LF inh2 | BoNT-A LC inh2 | BoNT F protease
CC(=O)OC1(C(F)(F)F)Oc2ccccc2NC1=O (stereo unspecified) | 18158* | . | 2 | ? | 7
Cn1c(NC(=O)c2ccccc2)c(-c2ccccn2)c(=O)c2ccccc21 | 20450* | 1 | 3 | -1 | 1
COc1ccc(F)cc1CN1CCN(CC(=O)Nc2ccccc2C(=O)NC2CC2)CC1 | 3841 | 2 | 5 | 1 | -1
O=C(CSc1nnc2scc(-c3ccc(Cl)cc3)n12)NCc1ccco1 | 25480* | 1 | -5 | -7 | -10
Cc1ccc(S(=O)(=O)N2CC3(C)CN(S(=O)(=O)c4ccc(C)cc4)CC(C)(C2)C3=O)cc1 | 22149* | . | -3 | 3 | 3
CC(=O)Nc1ccc(NC2=Nc3ccccc3N3C2=Nc2c(c(C)nn2-c2ccccc2)C3c2ccccc2)cc1 (stereo unspecified) | 3420 | 3 | 68* | 147* | 32
CCNC(=O)CC1C(=O)N(c2ccc(F)cc2)C(=O)N1CCc1ccc(OC)cc1 (stereo unspecified) | 20994* | . | -1 | -1 | -1
CCSc1ccccc1C(=O)N1CCN(Cc2ccc3c(c2)OCO3)CC1 | 22336* | . | -9 | 3 | 0
O=C(OCc1ccccc1)C1CCCN1C(=O)c1cccs1 (stereo unspecified) | 3512 | . | -1 | 0 | 0
O=C(CSc1nc2ccccc2c(=O)n1NC(=O)Cc1ccccc1)NCCc1ccccc1 | 21231* | . | -2 | 3 | 3
O=S(=O)(NCc1ccco1)c1ccc(S(=O)(=O)N2CCCCC2)cc1 | 23145* | 1 | -6 | -1 | -4
CCN1C(=O)CSc2ccc(C(=O)NCc3ccco3)cc21 | 16140* | 2 | 0 | 2 | 4
CN(c1cccc(NC(=O)Nc2cccc(Cl)c2)c1)S(C)(=O)=O | 4253 | . | 5 | 0 | 7
COC(=O)Nc1ccc(S(=O)(=O)NCCO)cc1 | 18225* | . | -2 | -4 | -7
C[C@@H]1CCCCO[C@H](CN(C)Cc2ccccc2)[C@H](C)CN([C@H](C)CO)C(=O)c2cc(NC(=O)C3CCCCC3)ccc2O1 | . | -2 | . | . | .
C[C@H]1CN([C@@H](C)CO)C(=O)c2cc(C#Cc3ccncc3)cnc2O[C@@H]1CN(C)CC1CCOCC1 | . | 0 | . | . | .
CC(C)OCCCn1c(=N)c(C(N)=S)cc2c(=O)n3ccccc3nc21 | 5395 | . | -52 | 35* | -56
COc1ccc(-c2noc(CCCC(=O)Nc3ccc(C(N)=O)cc3)n2)cc1OC | 4365 | 2 | -1 | -3 | -7
O=C(O)CSc1nnc(-c2ccncc2)n1CCc1ccccc1 | 22072* | 1 | 0 | -5 | -6
O=C(NCc1n[nH]c(=S)n1Cc1ccccc1)c1ccccc1 | 4204 | 2 | -4 | 0 | 2
CCN(CC)S(=O)(=O)c1ccc(NC(=O)COC(=O)CN2C(=O)c3ccccc3C2=O)cc1 | 22134* | . | 3 | 2 | 2
CCO[C@@H]1OC(C(=O)N2CCCCCCC2)=C[C@H](C)[C@H]1CCCO | . | 1 | . | . | .
CCc1cc2c(=O)c(-c3nc4ccccc4n3C)c(C)oc2cc1OC(C)=O | 5761 | 0 | -3 | -1 | -9
COCCn1c(SCC(=O)Nc2ccc(S(N)(=O)=O)cc2)nc2ccccc21 | 2633 | . | -2 | -1 | -6
CCOC(=O)C1=C(C)OC(N)=C(C(=O)OCC)[C@@]12C(=O)N(CC(N)=O)c1ccccc12 | 4362 | . | -7 | 1 | 18
SMILES | Bead autofluor | TcdB inh | Anthrax LF inh2 | BoNT-A LC inh2 | BoNT F protease
COCCOC(=O)N1C(=O)[C@@]2(c3ccccc31)[C@H](c1ccccc1OCCO)N1[C@H](c3ccccc3)[C@H](c3ccccc3)OC(=O)[C@H]1[C@@H]2C(=O)N1CCCCCCC1 | . | -1 | . | . | .
CCOC(=O)c1c(NC(C)=O)sc2c1CCCNC2=O | 3473 | . | -6 | 1 | -20
c1ccc(-c2nnc3n2CCCC3)cc1 | 22320* | . | 0 | 2 | 4
NC(=O)c1nc(N2CCOCC2)nc(N2CCOCC2)n1 | 3928 | -1 | -4 | -1 | 2
O=C(NCCCCCCNC(=O)OCCO)OCCO | 4578 | 0 | -2 | 0 | -6
Cc1ccc(C)c(Cn2nnc3c(=O)[nH]c(C4CCCN(C(=O)CC(C)C)C4)nc32)c1 (stereo unspecified) | 21556* | 1 | -8 | 5 | 0
COc1ccc(S(=O)(=O)N(C(C)=O)c2ccc3oc(=O)sc3c2)cc1 | 20711* | . | 1 | -1 | 1
